High-throughput results: PubChem, National Center for Advancing Translational Sciences (NCATS)
Most compounds without a hit are left out; they make up all but 19% or so of the library.
Pf growth 96h – P. falciparum growth inhibition at 96 hours. hit rate 6.9% among 320,000. Potency, µM (highest dose often 28.7 µM), inactives show top-dose activity change, negative = inhibition, hits mostly inhibitors. P. falciparum luciferase reporter growth, 96 h; note: potency is the fitted concentration of half-maximal effect; % is set by controls: 0 for no effect and ±100 for the full control effect
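Readout is luminescence from an integrated firefly luciferase in P. falciparum. Red cells, 2% hematocrit and 0.05% parasitemia final, were cultured with compound through two parasite generations (96 hours) at 37 C, 5% CO2.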
Shiga inhibitor – Shiga toxin inhibition; hit rate 9.2% among 290,000; Vero cells, Shiga toxin protein synthesis inhibition reporter; inhibition, % at 38.7 µM; AID 2315; in the data active = inhibition mostly above about 28%, no sharp cut-off; inactive = mostly below about 43%; note: 0% is about no effect
Lassa entry inh – Lassa virus entry inhibition | Lassa virus pseudotype entry inhibition, cell reporter | Potency, µM (series often up to 37.9 µM), inactives show at the top dose activity change, negative = inhibition, most hits filed as inhibitors | hit rate 1.2% among 300,000; calls by dose curve; tested in HEK293 cells; note: potency is the fitted concentration of half-maximal effect; % is set by controls: 0 for no effect and ±100 for the full control effect; nearly all actives have a fitted effect of over 50% in size
Cycloheximide cs – counter-screen hit for Shiga toxin inhibitors, cycloheximide; cell reporter, cycloheximide protein synthesis inhibition counterscreen; max response, %; hit rate 12% among 300,000; AID 2314; in the data active = max response mostly above about 13%, no sharp cut-off; inactive = mostly below about 14%; note: read at 38.3 µM for the half of the compounds with a filed dose; 0% is about no effect
Marburg entry inh – Marburg virus entry inhibition; Potency, µM (highest dose often 37.8 µM), without a hit: at the top dose activity change, negative = inhibition, usual class: inhibitors; Marburg virus pseudotyped entry inhibition, cell reporter; hit rate 1.8% among 300,000; calls by dose curve; tested in HEK293 cells; note: potency is the fitted concentration of half-maximal effect; % is set by controls: 0 for no effect and ±100 for the full control effect
Pf growth 48h – P. falciparum growth inhibition at 48 hours (one generation); P. falciparum luciferase growth in erythrocytes, 48 h; Potency, µM (top dose mostly 28.7 µM), for inactives: top-dose activity change, negative = inhibition, actives largely listed as inhibitors; hit rate 5.9% among 310,000; AID 504832; note: potency is the fitted concentration of half-maximal effect; % is set by controls: 0 for no effect and ±100 for the full control effect
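Parasite viability was followed by luminescence of a genomically integrated firefly luciferase. Cultures held 0.1% parasitemia at 2% hematocrit (final), incubated under 5% CO2 at 37 C.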
* = called active by the depositor; i = inactive; ? = inconclusive; · = no result given; + = active, no number; [ ] = another dose, or the depositor's remark. Unless noted, calls come from the whole dose curve; as a rule, active = well fitted inhibition curve with a large enough effect; inconclusive = small, poorly fitted or top-dose-only effect, or another doubt; inactive = no such curve, though single readings can be large or run the other way.

SMILES	Pf growth 96h	Shiga inhibitor	Lassa entry inh	Cycloheximide cs	Marburg entry inh	Pf growth 48h
CCN(CC)C(C)C#CCC(c1ccccc1)c1ccccc1 (stereo not drawn)	?	1	·	-4	·	?
CN1CCc2c(sc(NC(=O)c3ccc(S(=O)(=O)N4CCCCCC4)cc3)c2C(N)=O)C1	?	-10	?	-5	?	?
CCOC(=O)C1CCN(c2nnc(N3CCCC3=O)s2)CC1	0.83µM*	43*	?	23*	?	58%
C/C(=N/NC(=O)c1ccc(Cl)s1)c1ccc(NC(=O)COc2ccc(Cl)cc2)cc1	?	-5	0%	15	?	-17%
Cc1c(C(=O)O)oc2c(F)cccc12	i	-3	11%	-1	1%[46.1 µM]	16%
Cc1cccc(NC(=O)C2CCN(C(=O)N3CCOc4ccccc43)CC2)c1C	15µM*	-4	·	-2	·	?
CC(=O)N1CCc2cc(S(=O)(=O)NCC(=O)NCc3ccccc3Cl)ccc21	9.3µM*	-6	11%[46.1 µM]	-8	17%[46.1 µM]	-14%
CN(Cc1ccco1)S(=O)(=O)c1nnc(NC(=O)c2cccc(Cl)c2)s1	40%	64*	-19%[46.1 µM]	36*	·	25%
COc1cc(C(=O)Nc2ccc3c(c2)OCCO3)ccc1OC(C)C	?	+	6%	44*	0%	99%
O=C(CCCC(=O)OCC(F)(F)C(F)F)Nc1ccc(NC(=O)CCCC(=O)OCC(F)(F)C(F)F)cc1	·	-20	-6%	-5	7%	-5%
Cc1c(NC(=O)C2Cc3ccccc3CN2C(=O)c2ccco2)c(=O)n(-c2ccccc2)n1C (stereo not drawn)	·	-7	16%	-4	-2%	·
O=C(O)c1ccc(-c2nc3ccccc3s2)o1	i	78*	·	45*	·	241%
CCCn1c(O)c(/C=C2\C=NN=C2c2ccccc2)sc1=S	?	-2	?	-7	?	31%
Cc1ccc(Cn2ncc3c(N4CCN(c5ccccc5C)CC4)ncnc32)cc1	?	-4	?	2	?	13µM*
C/C(N)=C(/C#N)C(=O)COC(=O)C1CSC2(c3ccc(F)cc3)CCC(=O)N12 (stereo not drawn)	9%	14	-32%	-7	21%	-6%
COc1cc(OC)c(NC(=O)N2CCC(CN3CCOCC3)CC2)cc1Cl	·	·	-9%[46.1 µM]	·	·	·
Cc1nn(-c2ccccc2)c(Cl)c1/C=N/NC(=O)CNC(=O)c1ccccc1Cl	1.9µM*	23	?	18*	?	28%
O=C(CSc1ncnc2c1nnn2Cc1ccccc1F)NCC1CCCO1 (stereo not drawn)	?	-8	?	-2	?	15µM*
NS(=O)(=O)c1ccc(NC(=S)NC(=O)c2ccc(Br)o2)cc1	35%	17	?	7	-1%[46.1 µM]	23%
CCOC(=O)C1CCN(C(=O)c2cc3c(=O)n4ccccc4nc3s2)CC1	?	35	·	23*	·	16%
COc1cc(C(=O)OCC(=O)NCc2ccc(F)cc2)cc(NC(=O)c2cccs2)c1OC	3%	11	-4%	1	-2%	?
COc1ccc(C(=O)Nn2c(SCc3ccc([N+](=O)[O-])cc3)nc3ccccc3c2=O)cc1	?	82*	?	25*	?	361%
COc1ccc(C(=O)Cn2nnc(-c3ccccc3NC(=O)C3CC3)n2)cc1	?	52	2%	18*	?	12µM*
Cc1ccc(/C=N/Nc2ccccn2)s1	71%	102*	?	40*	?	94%
CCOC(=O)c1cnc(-n2nc(C)cc2C)nc1Nc1ccc(OC)cc1	1.9µM*	-2	?	1	?	4.1µM*
SMILES	Pf growth 96h	Shiga inhibitor	Lassa entry inh	Cycloheximide cs	Marburg entry inh	Pf growth 48h
CN(C)C(CNc1ccc(C(N)=O)cc1[N+](=O)[O-])c1ccccc1 (stereo not drawn)	29%	56	-1%[46.1 µM]	-1	13%[46.1 µM]	39%
CC(=O)NC12CC3CC(C1)CC(C(=O)Nc1cccc(S(=O)(=O)N4CCCCCC4)c1)(C3)C2	·	·	-14%	·	?	·
Fc1cccc(-c2ncc(-c3ccccc3)o2)c1	·	·	?	·	1%	·
CN=Cc1cc(-c2ccccc2)sc1O	?	40*	7%	40*	0%	75%
COc1ccc(OC)c(NC(=O)Cc2coc3cc(C)cc(C)c23)c1	58%	2	-25%	-2	4%	·
CCOC(=O)c1cnc(-n2nc(C)cc2C)nc1NC1CCCC1	?	-9	?	-1	11µM*	1.5µM*
Cn1cc(C2CC(c3ccccc3)=NN2C(=O)c2ccccc2)c2ccccc21 (stereo not drawn)	8.3µM*	41	?	22*	?	8.3µM*
COc1cc(OC)c(NC(=O)CCc2nc(-c3cccs3)no2)cc1Cl	2%	-12	-20%	-2	?	·
Nc1ccc2ccccc2c1	·	·	22%	·	?	·
COc1ccc(-c2noc(COc3ccc(C)c(C)c3)n2)cc1OC	5%	-3	4%	10	9%	8%
Cc1ccc(NC(=S)NCCCN2CCOCC2)cc1	?	10	-3%	-4	34%	-10%
C/C(=N/NC(=O)c1ccc(Br)o1)c1cccc(NC(=O)c2ccc(C)o2)c1	?	136*	6%	28*	-5%	-12%
CC(=O)N1CCn2c3c(c(=O)c4cc(C)ccc42)CCC31 (stereo not drawn)	·	-20	1%	-3	-11%	?
OC(CNC1CCCCC1)COCCOc1ccc(Br)cc1 (stereo not drawn)	12µM*	-16	-26%	-3	?	10µM*
O=C1C=C(c2cccc(Cl)c2O)C[C@@H](c2ccc3c(c2)OCO3)C1	?	·	·	·	·	12µM*
CCOC(=O)c1c(NC(=O)CN2CCN(C(=O)c3ccco3)CC2)sc(C)c1C	21%	-5	11µM*	-4	?	?
COc1ccccc1N1C(C)=CC(=C(C#N)c2nc3ccccc3s2)C=C1C	?	42	26%	22*	?	9.3µM*
CC(/C=C/c1ccco1)=N/NC(=O)c1ccc(C)nc1	0%	11	?	7	6%	-6%
COc1ccc(-c2[nH]nc3oc(=O)cc(C)c23)cc1	8.3µM*	-1	-27%	10	-14%	-15%
